# An excerpt weighted towards active compounds, which were near 1.2% of everything screened.
# PKM2 act: PKM2 (human) enzyme activation; P14618; purified PKM2, Kinase-Glo ATP luminescence, activation; response scale: 0% is enzyme alone, no compound; Potency, µM (titrated, usually from 57.5 µM), for inactives: at the top dose activation, actives largely listed as activators; actives 0.34% (n = 260,000); note: potency is the fitted concentration of half-maximal effect; nearly all actives have a fitted effect of over 55% in size
#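 hPK-M2, >95% pure; 0.1 mM ADP / 0.5 mM PEP final; imidazole pH7.2 buffer w/ 7 mM MgCl2, 50 mM KCl; 1 h RT; Kinase-Glo lum. Intermediate enzyme activity for dual inhibitor/activator qHTS.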
# rTrxR1 inhibitor: rat TrxR1 inhibition | O89049 | recombinant rTrxR1, NADPH fluorescence consumption, selenite substrate | Potency, µM (doses to about 114 µM), without a hit: top-dose activity change, negative = inhibition, hits mostly inhibitors | actives 1% (n = 390,000) | AID 588453; note: potency is the fitted concentration of half-maximal effect; nearly all actives have a fitted effect of over 65% in size
#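 Rat TrxR1 (90 nM in the dispensed reagent) was pre-reduced with 400 uM NADPH for 5 min at room temperature, then incubated with compound for 15 min. After 400 uM selenite was added, NADPH fluorescence (Ex 340/Em 450 nm) was followed for 8 min.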
# TrxR1 substrate: rat thioredoxin reductase 1 substrate activity | O89049 | purified TrxR1 substrate turnover, NADPH consumption readout | Potency, µM (series often up to 114 µM), inactives show at the highest dose activity change, negative = substrate turnover | actives 0.01% (n = 390,000); note: potency is the fitted concentration of half-maximal effect; nearly all actives have a fitted effect of over 50% in size
#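 Rat TrxR1, dispensed at 90 nM, was prereduced with 400 uM NADPH (final) for 5 min at ~22 deg C, then incubated with compound 15 min before 400 uM selenite. A first-read NADPH fluorescence drop versus no-compound background flagged substrates.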
# GALK inh: inhibitors of human galactokinase | Purified GALK, Kinase-Glo residual ATP luminescence | AID 1868 | actives 0.007% (n = 270,000) | Potency, µM (highest dose often 57.5 µM), for the others: top-dose activity change, negative = inhibition, hits mostly inhibitors | P51570; note: potency is the fitted concentration of half-maximal effect
# Target sequence (P51570 whole entry, looked up): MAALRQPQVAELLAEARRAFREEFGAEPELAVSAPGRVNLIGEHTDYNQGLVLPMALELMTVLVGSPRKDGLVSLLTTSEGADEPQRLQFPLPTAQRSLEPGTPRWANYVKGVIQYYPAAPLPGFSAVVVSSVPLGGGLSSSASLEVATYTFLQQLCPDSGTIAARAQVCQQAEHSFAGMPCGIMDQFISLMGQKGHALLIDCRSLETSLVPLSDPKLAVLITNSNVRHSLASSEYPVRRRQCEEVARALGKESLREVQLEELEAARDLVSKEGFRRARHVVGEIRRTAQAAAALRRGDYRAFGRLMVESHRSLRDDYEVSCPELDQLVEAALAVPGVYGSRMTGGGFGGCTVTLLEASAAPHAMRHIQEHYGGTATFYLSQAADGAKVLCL
#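 Compounds were pin-transferred into ATP buffer (35 uM final), then GALK plus galactose (5 nM, 100 uM final) was added. After 1 h at room temperature, Kinase-Glo Plus was added and luminescence read after 10 min.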
# PI4K2A block: blocks human PI4K2A kinase activity | Q9BTU6 | purified PI4K2A, ADP-Glo luminescence, 1 h; stronger effect = lower value | activity change, negative = inhibition, % at 76.9 µM | actives 0.13% (n = 420,000); in the data active = activity change below about -50%; inconclusive = mostly about -30% to -49%;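 note: -100% = wells without enzyme as full effect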
#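 In this quantitative HTS, ADP production by PI4K2A was quantified luminescently after 1 h at ambient temperature; 100 microM adenosine served as plate-quality control.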
# Starred values were filed as active, the others as inactive; ? = inconclusive; . = not tested or not shown; [ ] = dose if it differs, or a comment. Unless noted, calls come from the whole dose curve; as a rule, active = well fitted curve in the direction sought with a large enough effect; inconclusive = small, poorly fitted or top-dose-only effect, or another doubt; inactive = no such curve, though single readings can be large; an effect the other way counts as inactive or inconclusive. Unless noted, % is set by controls: 0 for no effect and ±100 for the full control effect.
SMILES,PKM2 act,rTrxR1 inhibitor,TrxR1 substrate,GALK inh,PI4K2A block
O=C(NCC1COc2ccccc2O1)c1ccc(NC(=O)c2c(Cl)cccc2Cl)cc1 (stereo unspecified),.,.,.,.,-1.1
C=C(CN(C)C)C(=O)c1cc(OC)c(OC)cc1OC,.,1.78µM*,-8.8%,.,1.5
CC1(C)c2ccccc2N2CCC(=O)NC21/C=C/c1ccco1 (stereo unspecified),24.8%,39.8µM*,-3.4%,0.7%,1.6
CCN(CC)c1cc(NCCO)c([N+](=O)[O-])c2nonc12,-11.9%,-10.7%,-12.8%,5.2%,-5.4
CCCCN(CCCC)c1ccc(Cn2ccc3ccccc32)cc1,.,-0.5%,7.1%,.,.
COc1ccccc1S(=O)Cc1ccc(C(=O)NCCc2ccc(Cl)cc2)o1 (stereo unspecified),2.6%,17.8µM*,1.8%,1.6%,-3.5
O=C1C2C3C=CC(C3=C3CCCCC3)C2C(=O)N1c1ccccc1 (stereo unspecified),8.8%,20µM*,4.4%,-0.3%,-4.8
COc1cc(C(C2C(=O)CC(C)(C)CC2=O)C2C(=O)CC(C)(C)CC2=O)ccc1O,.,14.1µM*,3.7%,1.7%,-8.3
Oc1ccc(/C=N/Nc2ncnc3nc[nH]c23)cc1,-19.0%,15.4%,0.1%,7.8%,-52.3*
COc1ccc(-c2cc(C3C4C=CCC(C)C4C(=O)N3Cc3ccccc3)ccc2F)cc1OC (stereo unspecified),.,26.0%,6.6%,.,.
COc1cccc(/C(O)=C/C(=O)C(=O)Nc2ccc(S(=O)(=O)NC(C)=O)cc2)c1,1.4%,22.4µM*,-19.2%,.,-2.8
COc1cccc(N=Cc2nc(-c3ccccc3)oc2OC(C)=O)c1,5.2%,-64.5%,6.7%[11.4 µM],-1.8%,1.6
O=C(O)/C=C/C(=O)Nc1ccccc1C(=O)Nc1ccccc1,-5.2%,39.8µM*,-2.2%,0.2%,4.9
O=C(CSc1ccc(-c2ccco2)nn1)c1ccccc1,?,28.2µM*,-5.8%,-0.3%,-0.5
O=C(Cc1ccc([N+](=O)[O-])cc1)c1c(O)cc(O)cc1O,?,3.55µM*,3.5%,5.6%,-4.9
CC(=O)c1ccc(OCC(=O)N2CCCC2c2ccc3c(c2)OCCCO3)cc1 (stereo unspecified),.,14.5%,8.7%[57.1 µM],.,0.2
COc1ccc(C2C(C(=O)Nc3cc(OC)c(OC)c(OC)c3)CCC(=O)N2c2ccc(OC)cc2)cc1 (stereo unspecified),.,.,.,.,-2.7
Cc1nc(NC(=O)c2ccco2)sc1C(=O)Nc1ccc(Br)cc1,-2.8%,8.0%,-7.9%,-3.9%,-1.8
CCOCCc1nn2c(=O)cc(COC(=O)c3ccccc3OC)nc2s1,.,11.1%[57.1 µM],6.9%[57.1 µM],.,0.6
Cc1ccc2occ(CC(=O)N(Cc3ccccc3Cl)C3CCS(=O)(=O)C3)c2c1 (stereo unspecified),.,10.0%,1.0%,.,-2.1
CC1(C)Cc2noc(N)c2C(C)(C)N1O,-10.9%,1.58µM*,4.0%,-2.3%,-3.0
CCCc1cc(=O)oc2cc(C)cc(OCC(=O)Nc3ccc(S(N)(=O)=O)cc3)c12,.,20µM*,-4.7%,-0.7%,1.5
CCNC(=O)c1c(NC(=O)c2nc(SCC)ncc2Cl)sc2c1CCCC2,.,2.5%,-2.5%,.,.
CCCn1c(CN2CCN(c3ccc(OC)cc3)CC2)nc2c1c(=O)[nH]c(=O)n2C,.,20.2%,2.5%,.,-0.8
Cc1cccc(Cn2c(=O)n(CCCC(=O)NCc3ccccc3Cl)c(=O)c3ccccc32)c1,.,7.6%,-5.0%,.,-13.2
CCCCNC(=O)C[C@H]1C[C@@]2(C(=O)OC)C(=C[C@H](C(C)(C)C)O[C@@H]2C)N(Cc2cccc3ccccc23)C1=O,.,.,.,.,0.1
NC(=O)C1CCN(C2=C(Cl)C(=O)c3ccccc3C2=O)CC1,?,1µM*,-14.7%,?,-1.5
O=S(=O)(c1cccc2cccnc12)N1CCC(c2cn3ccccc3n2)CC1,.,.,.,.,-12.3
O=C1CCCN1CCC12CC3CC(CC(C3)C1)C2,39.8µM*,18.2%,1.0%,0.7%,-5.6

# Screens: PubChem, National Center for Advancing Translational Sciences (NCATS)
